Data on 40 compounds can be found in PubChem BioAssay (NCI).

The panel holds about 83,000 compounds, 20% with a hit somewhere; the sample as a whole holds those more often.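 How to read the values: 0–100, growth inhibition (40 = 60% inhibited); 0, no net growth; -100 to 0, cell death (-40 = 40% of starting cells died; -100 = all dead).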 Values without a mark were called inactive. The source made the active and inactive calls. How the source made its calls: active means growth percent below 10; inactive means the rest.

The first assay concerns SK-MEL-28 melanoma. Description: NCI-60 one-dose screen, 48 h (100 = growth as untreated, 0 = no growth, -100 = all killed). Particulars: 10 µM unless noted.
Consider `Nc1ccc(S(=O)(=O)c2ccc(NO)cc2)cc1`, for which the growth was 105%.
On the same count and under the same terms, with `COc1cc(NC(C)CCCN)c2nccc(C)c2c1OC` (stereo not given) the figure was 117%; with `CCCC(=O)NNc1[nH]c(-c2cc(OC)c(OC)c(OC)c2)cc1C(=O)OCC`, 122%.
The same measure, in the same setting: with `CC(C)OC(=O)c1ccc2n1CCCc1cnc(Nc3ccccc3)nc1-2` the figure was 92.9%.
Still for that read-out and setting: with `COC(=O)c1ccc2[nH]c(O)c(C(=Nc3ccc(N(C)C(=O)CN4CCN(C)CC4)cc3)c3ccc(OC)cc3)c2c1` the figure was 32.8%.
Consider `CC(=O)c1cc(Nc2cc(C)nc(N)n2)cc(C(C)=O)c1`, for which the growth was 111%.
Take `CCOC(=O)C1=C(C(F)(F)F)NC(=S)NC1CN1C(=O)c2ccccc2C1=O` (stereo not given): the growth was 108%.
On the same count and under the same terms, with `CC(C)OC(=O)[C@H](C)N[P@@](=O)(OC[C@@]1(C)O[C@@H](n2cc(F)c(N)nc2=O)C[C@@H]1O[P@](=O)(N[C@@H](C)C(=O)OC(C)C)Oc1ccccc1)Oc1ccccc1` the figure was 93.5%.
The same measure, in the same setting: with `COc1ccc(Cn2cc3c(c2-c2ccccc2)CCc2cnoc2-3)cc1OC` the figure was 58.6%; with `CC1C(=O)CCCC1=O`, 105%.
Regarding `Brc1ccc(-c2nc3ccccc3s2)cc1`, the growth was 109%.
The same measure, in the same setting: with `O=C(Nc1cccc(Cn2c(=O)[nH]c3ccc(Oc4ncccn4)cc3c2=O)c1)c1ccc(Cl)cc1` the figure was 69.3%; with `Cc1ccc(S(=O)(=O)Nc2cccc(Cn3c(=O)[nH]c4ccc(Oc5ncccn5)cc4c3=O)c2)cc1`, 66.7%.
On the same count and under the same terms, the same measure for `CC1(C)Oc2cc3oc(=O)ccc3cc2C[C@@H]1OCCOS(=O)(=O)c1ccc(C#N)cc1`: 101%; for `COC1NC(Cl)=C(C#N)C(C#N)(C#N)C1(C)C` (stereo not given): 124%.
For `COc1ccccc1C(=O)Nc1cccc(-c2cc(=O)c3c(OC)c(OC)c(OC)cc3o2)c1`, the growth is 56%.
Still for that read-out and setting: with `C=C(NC(=O)[C@H](C(C)C)N(C)c1cccc2[nH]ccc12)C(=O)OC` the figure was 104%; with `Cc1nc2c(nnn2-c2ccccc2)c2nc(-c3ccccc3)oc(=O)c12`, 104%; with `CCCCCCCCCC[N+](C)(C)C`, 51.8%.
The same measure, in the same setting: with `CCOC(=O)c1ccc2n1CCCc1cnc(NC(C)=O)nc1-2` the figure was 99.2%; with `O=S(=O)(O)c1ccc2c(c1)Sc1cc(S(=O)(=O)O)ccc1O2`, 106%; with `COc1cc(/C=C/C(=O)c2ccc(F)cc2)ccc1OCCCCOc1cc2c(cc1OC)C(=O)N1CCCC1C=N2` (stereo not given), -42.1% (active).
The same measure, in the same setting: the same measure for `COC(=O)C(C)[C@H]1CC[C@@H]2[C@]1(C)CC=C1[C@]23C=C[C@]2(C[C@@H](OC(C)=O)CC[C@]12C)C(C(=O)OC)C3C(=O)OC` (stereo not given in full): 95%.
As for `COc1ccc2cnc(N)c(C#Cc3cc(C(=O)Nc4ccc(CN5CCN(C)CC5)c(C(F)(F)F)c4)cnc3C)c2c1`, the growth was -72.5% (active).
In the case of `COc1cccc2c1nc1cccc(OC)c1[n+]2[O-]`, the growth is 103%.
As to `O=C1/C(=N\c2cc(=O)[nH]n2S(=O)(=O)c2ccccc2)Nc2ccccc21`, the growth is 116%.
On the same count and under the same terms, with `c1ccc(Nc2ccccn2)cc1` the figure was 112%; with `COc1ccc(OC)c(Cn2cc3c(c2)-c2oncc2CC3)c1`, 50.1%.
For the compound `O=C1C(=O)c2ccccc2C(O)=C1CCCc1ccc(C2CCCC2)cc1`, the growth is 53.1%.
The same measure, in the same setting: the same measure for `CCCOC(=O)c1c(C)n(C)c2scc[n+]12`: 91.5%.
On the same count and under the same terms, the same measure for `COc1cc(-c2nc3c(c(C)nc4c3nnn4-c3ccccc3)c(=O)o2)cc(OC)c1OC`: 101%.
Still for that read-out and setting: the same measure for `COC(=O)Nc1nc2ccc(C(=O)c3ccccc3N(C)C3COC3)cc2[nH]1`: 63.6%; for `COc1cc(Cn2ccc3c2-c2oncc2CC3)cc(OC)c1`: 48.9%.
Regarding `c1ccc(Nc2ncc3c(n2)-c2cccn2CC3)cc1`, the growth was 107%.
The same measure, in the same setting: the same measure for `N=c1c2c(=O)n3c(nc2nc2sc4ccc(Cl)cc4n12)-c1ccccc1Sc1ccccc1-3`: 29.3%.
Same read-out and setting: with `NC(=O)CC(NC(=O)COc1ccc(Cl)cc1Cl)C(=O)O` (stereo not given) the figure was 109%.
Same read-out and setting: with `C=C(C)[C@@H]1CC[C@]2(COC(=O)c3ccccc3C(=O)O)CC[C@]3(C)[C@H](CC[C@@H]4[C@@]5(C)CCCNC(C)(C)[C@@H]5CC[C@]43C)[C@@H]12` the figure was 74.4%.
`C/C=C(/C)C(=O)OC1C=C(CO)C(=O)C(OC(=O)/C(C)=C\C)C1C(C)C` (stereo not given): the growth is -92.6% (active).
Same read-out and setting: the same measure for `CC(=O)OC1CC2C3CCC4C[C@@H](NC(=O)C=C(C)C)CC[C@]4(C)C3CC[C@]2(C)[C@H]1C(C)N(C)C` (stereo not given in full): -91.3% (active); for `CC(=O)/C(=C/c1ccc(-c2ccccc2)cc1)C(=O)c1ccccc1`: 96.2%.

The test system of another assay is SK-MEL-2 melanoma. The assay is described as above. Particulars: 10 µM unless noted.
Regarding `Nc1ccc(S(=O)(=O)c2ccc(NO)cc2)cc1`, the growth was 93.2%.
Still for that read-out and setting: with `COc1cc(NC(C)CCCN)c2nccc(C)c2c1OC` (stereo not given) the figure was 95.2%; with `CCCC(=O)NNc1[nH]c(-c2cc(OC)c(OC)c(OC)c2)cc1C(=O)OCC`, 103%; with `CC(C)OC(=O)c1ccc2n1CCCc1cnc(Nc3ccccc3)nc1-2`, 66.3%.
As to `COC(=O)c1ccc2[nH]c(O)c(C(=Nc3ccc(N(C)C(=O)CN4CCN(C)CC4)cc3)c3ccc(OC)cc3)c2c1`, the growth was 16.9%.
Turning to `CC(=O)c1cc(Nc2cc(C)nc(N)n2)cc(C(C)=O)c1`, the growth is 100%.
Same read-out and setting: with `CCOC(=O)C1=C(C(F)(F)F)NC(=S)NC1CN1C(=O)c2ccccc2C1=O` (stereo not given) the figure was 100%; with `CC(C)OC(=O)[C@H](C)N[P@@](=O)(OC[C@@]1(C)O[C@@H](n2cc(F)c(N)nc2=O)C[C@@H]1O[P@](=O)(N[C@@H](C)C(=O)OC(C)C)Oc1ccccc1)Oc1ccccc1`, 122%.
As for `COc1ccc(Cn2cc3c(c2-c2ccccc2)CCc2cnoc2-3)cc1OC`, the growth was 48%.
`CC1C(=O)CCCC1=O`: the growth is 99%.
Consider `Brc1ccc(-c2nc3ccccc3s2)cc1`, for which the growth is 105%.
The same measure, in the same setting: the same measure for `O=C(Nc1cccc(Cn2c(=O)[nH]c3ccc(Oc4ncccn4)cc3c2=O)c1)c1ccc(Cl)cc1`: 59.5%; for `Cc1ccc(S(=O)(=O)Nc2cccc(Cn3c(=O)[nH]c4ccc(Oc5ncccn5)cc4c3=O)c2)cc1`: 55%; for `CC1(C)Oc2cc3oc(=O)ccc3cc2C[C@@H]1OCCOS(=O)(=O)c1ccc(C#N)cc1`: 102%.
Turning to `COC1NC(Cl)=C(C#N)C(C#N)(C#N)C1(C)C` (stereo not given), the growth is 99.1%.
Still for that read-out and setting: with `COc1ccccc1C(=O)Nc1cccc(-c2cc(=O)c3c(OC)c(OC)c(OC)cc3o2)c1` the figure was 31.1%; with `C=C(NC(=O)[C@H](C(C)C)N(C)c1cccc2[nH]ccc12)C(=O)OC`, 104%; with `Cc1nc2c(nnn2-c2ccccc2)c2nc(-c3ccccc3)oc(=O)c12`, 108%.
As for `CCCCCCCCCC[N+](C)(C)C`, the growth was 56.3%.
As for `CCOC(=O)c1ccc2n1CCCc1cnc(NC(C)=O)nc1-2`, the growth is 102%.
Still for that read-out and setting: with `O=S(=O)(O)c1ccc2c(c1)Sc1cc(S(=O)(=O)O)ccc1O2` the figure was 107%; with `COc1cc(/C=C/C(=O)c2ccc(F)cc2)ccc1OCCCCOc1cc2c(cc1OC)C(=O)N1CCCC1C=N2` (stereo not given), -24.6% (active).
Same read-out and setting: with `COC(=O)C(C)[C@H]1CC[C@@H]2[C@]1(C)CC=C1[C@]23C=C[C@]2(C[C@@H](OC(C)=O)CC[C@]12C)C(C(=O)OC)C3C(=O)OC` (stereo not given in full) the figure was 100%; with `COc1ccc2cnc(N)c(C#Cc3cc(C(=O)Nc4ccc(CN5CCN(C)CC5)c(C(F)(F)F)c4)cnc3C)c2c1`, 56.8%.
On the same count and under the same terms, the same measure for `COc1cccc2c1nc1cccc(OC)c1[n+]2[O-]`: 35.6%; for `O=C1/C(=N\c2cc(=O)[nH]n2S(=O)(=O)c2ccccc2)Nc2ccccc21`: 102%.
On to `c1ccc(Nc2ccccn2)cc1`, for which the growth was 102%.
Still for that read-out and setting: with `COc1ccc(OC)c(Cn2cc3c(c2)-c2oncc2CC3)c1` the figure was 45%.
Same read-out and setting: the same measure for `O=C1C(=O)c2ccccc2C(O)=C1CCCc1ccc(C2CCCC2)cc1`: 33.2%; for `CCCOC(=O)c1c(C)n(C)c2scc[n+]12`: 76.4%; for `COc1cc(-c2nc3c(c(C)nc4c3nnn4-c3ccccc3)c(=O)o2)cc(OC)c1OC`: 107%.
Still for that read-out and setting: the same measure for `COC(=O)Nc1nc2ccc(C(=O)c3ccccc3N(C)C3COC3)cc2[nH]1`: 24.2%.
`COc1cc(Cn2ccc3c2-c2oncc2CC3)cc(OC)c1`: the growth is 28.8%.
Same read-out and setting: the same measure for `c1ccc(Nc2ncc3c(n2)-c2cccn2CC3)cc1`: 101%; for `N=c1c2c(=O)n3c(nc2nc2sc4ccc(Cl)cc4n12)-c1ccccc1Sc1ccccc1-3`: 7.77% (active).
On the same count and under the same terms, with `NC(=O)CC(NC(=O)COc1ccc(Cl)cc1Cl)C(=O)O` (stereo not given) the figure was 104%; with `C=C(C)[C@@H]1CC[C@]2(COC(=O)c3ccccc3C(=O)O)CC[C@]3(C)[C@H](CC[C@@H]4[C@@]5(C)CCCNC(C)(C)[C@@H]5CC[C@]43C)[C@@H]12`, 94.4%; with `C/C=C(/C)C(=O)OC1C=C(CO)C(=O)C(OC(=O)/C(C)=C\C)C1C(C)C` (stereo not given), -48.9% (active).
Same read-out and setting: with `CC(=O)OC1CC2C3CCC4C[C@@H](NC(=O)C=C(C)C)CC[C@]4(C)C3CC[C@]2(C)[C@H]1C(C)N(C)C` (stereo not given in full) the figure was 5.9% (active); with `CC(=O)/C(=C/c1ccc(-c2ccccc2)cc1)C(=O)c1ccccc1`, 99.1%.
